High-throughput results: PubChem, National Center for Advancing Translational Sciences (NCATS)
GLP-1R inv ag = GLP-1 receptor (human) inverse agonism | P43220 | HEK293 GLP-1R CRE-luciferase, luminescence, 24 h; GLP-1R form is constitutively active | Potency, µM (highest dose often 38.3 µM), for the others: top-dose activity change, negative = inhibition, hits mostly inhibitors | 1.6% of 410,000 active | AID 624417; further: on the % scale 0 is the no-effect control and ±100 the full control effect; nearly all actives have a fitted effect of over 55% in size
Target sequence (P43220 whole entry, looked up): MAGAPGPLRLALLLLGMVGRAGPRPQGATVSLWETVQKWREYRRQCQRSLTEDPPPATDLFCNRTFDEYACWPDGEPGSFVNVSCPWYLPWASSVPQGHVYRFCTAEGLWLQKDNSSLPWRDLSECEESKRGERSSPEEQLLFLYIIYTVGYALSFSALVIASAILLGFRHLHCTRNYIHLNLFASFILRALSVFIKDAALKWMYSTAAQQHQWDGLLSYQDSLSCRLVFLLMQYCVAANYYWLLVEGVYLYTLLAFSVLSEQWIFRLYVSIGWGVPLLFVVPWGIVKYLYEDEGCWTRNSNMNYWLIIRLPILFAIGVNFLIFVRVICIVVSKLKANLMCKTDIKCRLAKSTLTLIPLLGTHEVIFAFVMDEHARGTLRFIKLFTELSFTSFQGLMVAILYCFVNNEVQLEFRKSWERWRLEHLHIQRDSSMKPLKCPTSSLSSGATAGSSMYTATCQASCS
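qHTS in 1536-well format: reporter HEK293 cells expressing constitutive GLP-1R activity in DMEM + 10% Nu serum, 24 hr with compounds at 37 deg C, luminescence read after 12 min with detection reagent.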
HEK293 tox = cytotoxicity in counter-screen for GLP-1R inverse agonists | HEK293 cAMP-luciferase reporter cells, luminescence, 24 h | Potency, µM (series often up to 38.3 µM), for inactives: at the highest dose activity change, negative = inhibition, hits mostly inhibitors | 0.13% of 410,000 active;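 further: loss of luciferase light is scored as toxicity; on the % scale 0 is the no-effect control and ±100 the full control effect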
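Cells in DMEM/10% Nu serum/1% pen-strep, 1536-well format. Pre-incubated 12 h, dosed with 23 nL compound, incubated a further 24 h. Luciferase detection, 12 min at room temp, luminescence.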
BRCA1 expr up = increases BRCA1 expression. MCF7-BRCA1-FFLuc reporter, luminescence, 48 h; response scale: scaled: vehicle 0%, 10 µM genistein 100%. Potency, µM (titrated, usually from 46.1 µM), inactives show at the highest dose activation, hits mostly activators. 1.1% of 380,000 active; further: nearly all actives have a fitted effect of over 80% in size
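Using MCF7 cells harboring a BRCA1 firefly luciferase reporter, plated 2 h before compound pinning, the screen measured luminescence after 48 h incubation. Responses were normalized to DMSO and 10 microM genistein, then fitted for concentration-effect.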
GLP1R ag = GLP-1 receptor (human) agonism | P43220 | HEK293 GLP-1R CRE-luciferase, luminescence, 4-6 h; cells express a hypersensitive GLP-1R form | Potency, µM (highest dose often 45.6 µM), without a hit: at the top dose activation, actives largely listed as activators | 0.007% of 380,000 active | AID 624172; further: % of control where 0% means no effect
Mito fusion yeast = inhibitors of mitochondrial division or activators of mitochondrial fusion; 0.23% of 320,000 active; Potency, µM (highest dose often 46.1 µM), without a hit: at the top dose growth rescue (activation), usual class: activators; S. cerevisiae fusion-defective mutant growth rescue, CellTiterGlo 48 h; further: % of control where 0% means no effect; nearly all actives have a fitted effect of over 45% in size
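Compounds are tested for their ability to restore growth of mitochondrial fusion-defective yeast strains at non-permissive 37C in YPEG medium over 48 hours. Viability is quantified by luciferase luminescence.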
* = called active by the depositor; i = inactive; ? = inconclusive; / = not tested or not shown; ! = not confirmed by another sample. An excerpt weighted towards active compounds, which were near 2.8% of everything screened. The call rests on the fitted dose curve; in most records, active means well fitted curve in the direction sought with a large enough effect; inconclusive means small, poorly fitted or top-dose-only effect, or another doubt; inactive means no such curve, though single readings can be large; an effect the other way counts as inactive or inconclusive. Potency means the concentration at half of the fitted maximal effect.

SMILES | GLP-1R inv ag | HEK293 tox | BRCA1 expr up | GLP1R ag | Mito fusion yeast
COC(=O)c1cccc(NS(=O)(=O)c2ccc(OC)c(OC)c2)c1C | 0% | -3% | -44% | 8% | -3%
COCCC1CCCCN1C(=O)c1ccc2nc(Cc3ccccc3F)oc2c1 (configuration not stated) | -17% | 15% | 7.9µM* | 3% | 0%
CN(C)c1nc2ccc(OCCN3CCCCC3)cc2s1 | 116% | 1% | 11µM* | -8% | 0%
CCCN1C(=O)c2ccccc2NC1c1ccc(Cl)cc1 (configuration not stated) | ? | 1% | -1% | -1% | 2%
COc1ccc(S(=O)(=O)N2CCC(Oc3ccc(-n4cnnn4)cc3)CC2)cc1 | -8% | -6% | / | / | /
COc1ccc(OC(=O)Nc2ccccc2)cc1 | 7% | -7% | 65% | -13% | -1%
C=C(C)CNC(=S)NNC(=O)CCn1c2cc(Cl)ccc2c2ccc(Cl)cc21 | 11µM* | -8% | -46% | -12% | -4%
CCC(=O)Nc1ccc2oc(-c3cccnc3)nc2c1 | 74% | -1% | 10µM* | 9% | -1%
O=C(Nc1ccc(NC(=O)c2ccc(Cl)c(S(=O)(=O)N3CCOCC3)c2)cc1)c1ccccc1 | -5% | 1% | 15% | -1% | 1%
O=C(NCc1cccnc1)c1cnc2n(c1=O)CCS2 | 39% | 15% | 9% | 7% | -5%
Cc1ccc(S(=O)(=O)N2CCCN(S(=O)(=O)c3ccccc3Br)CC2)cc1 | ? | 10% | 0% | 3% | /
O=C(Nc1ccccc1Cl)C1C2CCC3C(CCC21)C3(Cl)Cl (configuration not stated) | 10% | 2% | -10% | 7% | -3%
COc1ccc(C(=O)/C=C2/C(=O)Nc3ccccc32)c(OC)c1 | ? | 10µM* | -88% | -6% | -95%
CC1(C(=O)NCCC#N)CCN1C(=O)C1(c2ccccc2)CC1 (configuration not stated) | 21% | 1% | 20% | -9% | /
CCOc1cc(/C=C2\SC(=S)N(Nc3ccccc3)C2=O)ccc1O | ? | -8% | ? | -3% | -8%
COc1ccc(C(=O)N(Cc2ccc(N(C)C)cc2)Cc2ccco2)cc1Cl | ? | -11% | / | / | /
Cc1ccc(SCc2ccc(C(=O)N3CCCC3)cc2)cc1 | ? | 11% | 11µM* | 8% | 17%
O=C(Oc1cccc2cccnc12)c1ccc2c(c1)OCCO2 | 4µM* | -5% | 0% | 11% | -2%
COc1ccc(S(=O)(=O)N2CCCCCC2)cc1NC(=O)Cc1cccc(C(F)(F)F)c1 | 10µM* | 5% | -24% | 8% | /
CC(C)(C)n1ncc2c(=O)n(CC(=O)c3ccc(Cl)cc3)cnc21 | ? | -21% | 2.2µM* | -15% | 1%
Cc1ccc(C)c(NC(=O)CSc2nnc(-c3cc4occc4n3C)n2-c2ccccc2C)c1 | 11µM* | -3% | / | / | /
N#C/C(C(=O)c1ccccc1)=C1/CCCN1 | 0% | 0% | 31% | 13% | 0%
N=c1n(CCN2CCCCC2)c2ccccc2n1CC(=O)c1cccs1 | 5.6µM* | -25% | -64% | 2% | 5%
Cc1cc(C(=O)Nc2c(C)n(C)n(-c3ccccc3)c2=O)c(C)o1 | -8% | 3% | -2% | 0% | 0%
O=C(/C=C/c1ccc(O)cc1)c1ccc(O)cc1O | ? | -6% | -22% | 13% | 16µM*!
SMILES | GLP-1R inv ag | HEK293 tox | BRCA1 expr up | GLP1R ag | Mito fusion yeast
C/C(=N\Nc1cc(N2CCOCC2)ncn1)c1ccccc1 | ? | 28% | 1.8µM* | 8% | -23%
CCN(CC)C(=O)Nc1ccc(C(=O)OC)cc1 | 6% | -3% | 0% | 4% | -1%
O=C(c1ccccc1)c1cccc(NC(=O)c2ccco2)c1 | 1% | -3% | 11µM* | 2% | 15%
Cc1cccc(N(Cc2cc(=O)[nH]c3ccccc23)C(=O)CCl)c1 | 2.5µM* | -17% | -82% | -10% | -17%
N#CC1=C(N)OC2=C(C(=O)CC(c3ccco3)C2)C1c1ccc(OCc2c(F)cccc2Cl)cc1 (configuration not stated) | 10µM* | -2% | 13% | -14% | -7%
O=C(Nc1nccs1)c1ccc(Br)s1 | 6% | 0% | 10µM* | 5% | -13%
CC(C)SC1=NC(C)(C)C=C(/C=C/c2c(Cl)cccc2Cl)N1 | 2.8µM* | -6% | -76% | -13% | 3%
Cc1ccc(CC(=O)N2CCN(c3cccc(C(F)(F)F)c3)CC2)cc1 | 8.9µM* | -14% | 2% | 0% | 13%
COCCCC1CCN(C(=O)C2CCC(=O)N(CCCc3ccccc3)C2)CC1 (configuration not stated) | -18% | -12% | 24% | -3% | /
Nc1ccccc1C#Cc1ccccc1 | ? | -23% | 11µM* | -3% | 1%
O=C(Nc1cccnc1)C1CCC(CNS(=O)(=O)c2cccc3nsnc23)CC1 (configuration not stated) | -7% | 1% | -12% | 8% | -1%
COc1ccccc1CN1C[C@@H]2C[C@@H](c3ccc4nsnc4c3)N3CCC[C@@]23C1=O | -18% | -2% | 2% | 19% | 3%
O=C1c2ccccc2NC(c2cccs2)N1NS(=O)(=O)c1ccccc1 (configuration not stated) | -35% | 10% | -1% | 6% | -24%
COc1cc(C)ccc1OCc1cc(C(=O)N2C[C@H]3CC[C@H]2C3)no1 | 10% | -9% | 17% | 4% | 4%
O=C(COc1ccc(Cl)cc1)N(Cc1ccccc1)c1ccccn1 | ? | 71% | -11% | 1% | 3%
O=C(NCCN1CCOCC1)c1sc2cc(Cl)ccc2c1Cl | -16% | -2% | ? | 23% | -1%
Clc1ccc(OCc2nnc(-c3ccccc3Br)o2)c(Cl)c1 | -16% | -26% | 3.2µM* | 4% | -1%
Cc1cc(C(=O)CN2C(=O)c3ccccc3S2(=O)=O)c(C)n1-c1ccccc1 | 1.4µM* | 8% | -97% | -17% | 17%
Cc1ccc(NC2=NC(c3ccc(F)cc3)n3c(nc(C)cc3=O)N2)cc1 (configuration not stated) | -5% | -2% | -7% | 9% | 1%
Cc1nc(NS(=O)(=O)c2ccc(Br)cc2)c2c3c(sc2n1)CCC3 | ? | -10% | -26% | -11% | 12%
COC(=O)/C(=C\C(=O)c1ccccc1)Nc1cccc(C(F)(F)F)c1 | 2% | -20% | 10µM* | -2% | -2%
CC[N+]1(C)CCC(O)(/C=C/c2ccccc2)C(C(=O)/C=C/c2ccccc2)C1 (configuration not stated) | 10µM* | ? | -88% | -15% | /
